This note sets out measurements from PubChem BioAssay AID1259245 (Vanderbilt High Throughput Screening Facility, 2017).

Among all 40,000 compounds or so, about 1,400 (3.5%) were called active.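 Rule for the calls: active = any of four per-well response measures lying three or more SD from its plate-wide compound average, in either direction; inactive = the rest, inconclusive results apart.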 The full list was thinned out, with actives kept by preference.

Voltage-dependent calcium channel gamma-2 subunit (Mus musculus) + Glutamate receptor 2 (Rattus norvegicus), sequence (O88602 whole entry, looked up): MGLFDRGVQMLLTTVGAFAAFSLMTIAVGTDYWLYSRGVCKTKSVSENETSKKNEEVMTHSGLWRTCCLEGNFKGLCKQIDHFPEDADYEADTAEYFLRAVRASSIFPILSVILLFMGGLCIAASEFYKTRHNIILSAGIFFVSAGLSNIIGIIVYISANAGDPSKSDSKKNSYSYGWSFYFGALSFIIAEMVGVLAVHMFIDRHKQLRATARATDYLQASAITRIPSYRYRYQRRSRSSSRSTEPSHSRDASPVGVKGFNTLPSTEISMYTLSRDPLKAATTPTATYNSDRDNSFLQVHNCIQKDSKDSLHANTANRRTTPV
Voltage-dependent calcium channel gamma-2 subunit (Mus musculus) + Glutamate receptor 2 (Rattus norvegicus), sequence (P19491 whole entry, looked up): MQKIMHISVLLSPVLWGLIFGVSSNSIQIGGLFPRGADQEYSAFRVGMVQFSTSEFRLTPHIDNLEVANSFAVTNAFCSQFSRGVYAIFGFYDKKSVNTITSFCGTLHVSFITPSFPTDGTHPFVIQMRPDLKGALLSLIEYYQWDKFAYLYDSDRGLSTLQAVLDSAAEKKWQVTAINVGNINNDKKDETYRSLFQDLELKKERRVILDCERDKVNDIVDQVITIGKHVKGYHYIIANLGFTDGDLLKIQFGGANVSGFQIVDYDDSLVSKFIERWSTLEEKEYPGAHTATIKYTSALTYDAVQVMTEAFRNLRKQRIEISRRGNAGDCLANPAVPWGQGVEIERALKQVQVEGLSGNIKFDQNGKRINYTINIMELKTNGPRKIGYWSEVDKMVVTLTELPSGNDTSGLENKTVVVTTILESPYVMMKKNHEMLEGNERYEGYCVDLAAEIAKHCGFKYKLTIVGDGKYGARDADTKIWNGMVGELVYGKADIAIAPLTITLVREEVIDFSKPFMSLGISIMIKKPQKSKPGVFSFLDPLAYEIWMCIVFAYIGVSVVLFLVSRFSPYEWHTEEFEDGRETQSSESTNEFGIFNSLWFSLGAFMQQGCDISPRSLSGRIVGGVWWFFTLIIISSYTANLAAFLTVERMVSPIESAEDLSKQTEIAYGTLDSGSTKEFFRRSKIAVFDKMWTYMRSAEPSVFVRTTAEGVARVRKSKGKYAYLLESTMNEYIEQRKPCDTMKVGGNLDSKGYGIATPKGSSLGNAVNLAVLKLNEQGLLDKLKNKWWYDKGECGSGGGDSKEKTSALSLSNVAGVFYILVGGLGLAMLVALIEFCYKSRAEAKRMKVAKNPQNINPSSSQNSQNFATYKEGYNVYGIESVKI

This assay concerns the target Voltage-dependent calcium channel gamma-2 subunit (Mus musculus) + Glutamate receptor 2 (Rattus norvegicus) (UniProt O88602+P19491). Put plainly: AMPAR-TARP gamma-2 complex positive or negative modulation – cell-based, membrane potential dye, primary screen (AID 1259245). Particulars: HEK293 GluA2+stargazin, membrane potential dye (FDSS), glutamate EC50, at 30 µM, hits were called plate by plate, in both directions; compound max-min signal: compound-alone response (agonism); glutamate slope, % of max: measured here: glutamate response slope, % max.
In the case of `CSc1ccccc1NC(=O)C(=O)NCC(O)(c1ccco1)C1CC1` (stereo unspecified), the compound max-min signal amounted to 0.142; the glutamate response, % of max is 47.7% (inactive); the glutamate slope, % of max worked out at 61%.

For `COc1cc(NS(=O)(=O)c2ccc(NC(=O)c3ccc(S(=O)(=O)N4CCOCC4)cc3)cc2)ncn1`, the compound max-min signal worked out at 0.0995; the glutamate response, % of max is 43.4% (inactive); the glutamate slope, % of max came to 72.4%.

Regarding `Cc1ccc(NC(=O)NCC(O)c2ccc(C(F)(F)F)cc2)cc1` (stereo unspecified), the compound max-min signal stood at 0.115; the glutamate response, % of max is 16.6% (inactive); the glutamate slope, % of max was 47.8%.

`Cc1cc(C)c2c(n1)nn1c(-n3ccnc3)cc(C)nc21`: the compound max-min signal was found to be 0.202; the glutamate response, % of max is 43.8% (inactive); the glutamate slope, % of max is 65.7%.

Turning to `CCOc1ccc(-c2ccc(N3CCN(C(=O)c4ccc5nsnc5c4)CC3)nn2)cc1`, the compound max-min signal was determined as 0.0304; the glutamate response, % of max was 15.3% (inactive); the glutamate slope, % of max was 32.9%.

With `O=C(Nc1cccc(N2CCCS2(=O)=O)c1)c1cccc(F)c1`, the compound max-min signal is 0.0432; the glutamate response, % of max was 21.4% (inactive); the glutamate slope, % of max is 45.7%.

Consider `COc1ccc2c(c1)c(/C=C1\Oc3cc(O)cc(C)c3C1=O)cn2C`, for which the compound max-min signal is 0.239; the glutamate response, % of max was 23.6% (active); the glutamate slope, % of max stood at 43.9%.

As to `O=C(CSc1cc(N2CCN(c3ccccc3F)CC2)ncn1)c1cccs1`, the compound max-min signal stood at 0.0768; the glutamate response, % of max was 53.6% (inactive); the glutamate slope, % of max came out at 73.7%.

On to `COc1ccc(N(Cc2cccc(C)c2)S(=O)(=O)c2ccc3nnc(C)n3c2)cc1`, for which the compound max-min signal amounted to 0.0921; the glutamate response, % of max is 39% (inactive); the glutamate slope, % of max was 70.3%.

As for `O=c1oc(-c2ccncc2)nc2c(Cl)cccc12`, the compound max-min signal was determined as 0.253; the glutamate response, % of max was 22.4% (active); the glutamate slope, % of max worked out at 51.7%.

As for `O=C(COc1ccc(Cl)cc1)NCCOc1ccc2nnc(-c3cccc(F)c3)n2n1`, the compound max-min signal amounted to 0.0351; the glutamate response, % of max is 38.7% (inactive); the glutamate slope, % of max was found to be 69.7%.

Turning to `CCCC(=O)N1CCN(c2ccc(Nc3cc(C)ccn3)nn2)CC1`, the compound max-min signal came to 0.194; the glutamate response, % of max was 23.7% (active); the glutamate slope, % of max was determined as 43.2%.

For the compound `O=C(c1ccno1)N1CCN(c2nc3ccc([N+](=O)[O-])cc3s2)CC1`, the compound max-min signal worked out at 0.188; the glutamate response, % of max was 27.8% (active); the glutamate slope, % of max worked out at 50.2%.

`O=C(NC(C(=O)N1CCCCC1)C12CC3CC(CC(C3)C1)C2)c1ccc(F)cc1` (stereo unspecified): the compound max-min signal was determined as 0.0524; the glutamate response, % of max was 56.1% (active); the glutamate slope, % of max was 79.2%.

Consider `Cn1c(=O)c2c(ncn2CCc2ccccc2)n(C)c1=O`, for which the compound max-min signal worked out at 0.12; the glutamate response, % of max was 41.9% (inactive); the glutamate slope, % of max came to 67.6%.

`CN(C)C(CNC(=O)C(=O)Nc1ccc2c(c1)OCCO2)c1cccn1C` (stereo unspecified): the compound max-min signal stood at 0.0533; the glutamate response, % of max is 30.5% (inactive); the glutamate slope, % of max was found to be 63.5%.

On to `COc1ccc(S(=O)(=O)NCC(c2ccsc2)N2CCCCCC2)cc1F` (stereo unspecified), for which the compound max-min signal came to 0.168; the glutamate response, % of max was 17.6% (active); the glutamate slope, % of max is 30.2%.

As for `COc1cc(NS(=O)(=O)c2ccccc2F)ccc1N1CCCCC1=O`, the compound max-min signal is 0.0504; the glutamate response, % of max was 15.5% (inactive); the glutamate slope, % of max was determined as 35.3%.

With `CCOc1ccc(C(=O)Nc2sc3c(c2-c2nc4ccccc4s2)CCN(C)C3)cc1`, the compound max-min signal came out at 0.114; the glutamate response, % of max is 34.3% (inactive); the glutamate slope, % of max was 50.1%.

Take `O=S(=O)(NCC1(c2cccs2)CC1)c1ccc(OC(F)(F)F)cc1`: the compound max-min signal came out at 0.153; the glutamate response, % of max was 0.436% (active); the glutamate slope, % of max amounted to 9.92%.

For `CCSc1ccccc1C(=O)NCC(O)(c1ccccc1)C1CC1` (stereo unspecified), the compound max-min signal came out at 0.0554; the glutamate response, % of max was 28.7% (active); the glutamate slope, % of max stood at 57.8%.

`CCOc1ccccc1NC(=O)CSc1cc(N2CCC(C(=O)NC3CC3)CC2)ncn1`: the compound max-min signal was 0.107; the glutamate response, % of max was 24% (inactive); the glutamate slope, % of max was found to be 50.5%.

As for `COCCn1c(=NC(=O)c2cc(C)no2)sc2cc(SC)ccc21`, the compound max-min signal is 0.152; the glutamate response, % of max is 31.8% (inactive); the glutamate slope, % of max worked out at 54.7%.

`CC(=O)N1CC(C(=O)Nc2cccc3nsnc23)C1`: the compound max-min signal worked out at 0.0775; the glutamate response, % of max was 30.1% (inactive); the glutamate slope, % of max was 49.8%.

Regarding `COc1cccc(NC(=O)c2ccc(=O)n(Cc3cccc(C(F)(F)F)c3)c2)c1`, the compound max-min signal is 0.0915; the glutamate response, % of max was 23.5% (inactive); the glutamate slope, % of max was 41.6%.

Turning to `COc1cccc(-n2nnc3c(N4CCN(C(=O)c5c(OC)cccc5OC)CC4)ncnc32)c1`, the compound max-min signal is 0.0804; the glutamate response, % of max is 29.1% (inactive); the glutamate slope, % of max was 53.7%.

As to `COc1cccc2sc(N(Cc3ccco3)C(=O)CSCc3ccccc3)nc12`, the compound max-min signal is 0.0832; the glutamate response, % of max is 31.9% (inactive); the glutamate slope, % of max amounted to 54.9%.

As to `COc1cccc(-c2noc(C3CCN(S(=O)(=O)c4ccc(C)cc4)CC3)n2)c1OC`, the compound max-min signal was determined as 0.0999; the glutamate response, % of max was 28.5% (inactive); the glutamate slope, % of max was 52.6%.

In the case of `CCOC(=O)c1ccc(-n2c(C)c(C)n3c4c(=O)n(CC)c(=O)n(C)c4nc23)cc1`, the compound max-min signal worked out at 0.126; the glutamate response, % of max was 48.1% (inactive); the glutamate slope, % of max is 62.4%.

For `CC(C)c1ccccc1NC(=O)Cc1csc(NC(=O)c2ccc(=O)[nH]c2)n1`, the compound max-min signal turned out to be 0.062; the glutamate response, % of max is 20.3% (inactive); the glutamate slope, % of max is 41.8%.

Take `O=S(=O)(c1cccs1)N1CCC(c2ccsc2)CC1`: the compound max-min signal was 0.115; the glutamate response, % of max is 35.3% (inactive); the glutamate slope, % of max is 65.4%.

As for `Cc1ccc(-n2ncc3c(=O)n(CC(=O)N4CCc5ccccc54)cnc32)cc1C`, the compound max-min signal was 0.12; the glutamate response, % of max was 54.7% (inactive); the glutamate slope, % of max turned out to be 80.7%.

Turning to `COc1ccc(CCNC(=O)Cn2nc(-c3ccccc3OC)ccc2=O)cc1`, the compound max-min signal was found to be 0.0465; the glutamate response, % of max was 26.6% (inactive); the glutamate slope, % of max worked out at 53.9%.

`O=C(NCc1ccccc1)N1CCN(c2ccc(-c3ccncc3)nn2)CC1`: the compound max-min signal was 0.115; the glutamate response, % of max was 17.8% (inactive); the glutamate slope, % of max came to 40.4%.

For the compound `CC(=O)Nc1cccc(NC(=O)C(=O)NCC2CCN(Cc3ccco3)CC2)c1`, the compound max-min signal was determined as 0.0762; the glutamate response, % of max is 50.2% (inactive); the glutamate slope, % of max stood at 68.9%.

As for `Cc1ccc(-n2ccnc2N2CCN(CC(=O)Nc3ccc4c(c3)OCO4)CC2)cc1`, the compound max-min signal came to 0.0402; the glutamate response, % of max was 18.2% (inactive); the glutamate slope, % of max stood at 39.2%.

Take `CN1CCN(c2ccc(-c3cccc(NC(=O)COc4ccc(F)cc4F)c3)nn2)CC1`: the compound max-min signal amounted to 0.0723; the glutamate response, % of max was 38.5% (inactive); the glutamate slope, % of max is 60.1%.
